Shown are actives, neighbours in structure and some others; about 19% of the full set was active somewhere.
TDP1 block: TDP1 (human) enzyme inhibition; Potency, µM (highest dose often 130 µM), actives largely listed as inhibitors; recombinant TDP1, AlphaScreen DNA substrate cleavage; AID 485290; Q9NUW8; hit rate 0.28% among 350,000; further: nearly all actives have a fitted effect of over 40% in size
Target sequence (Q9NUW8 whole entry, looked up): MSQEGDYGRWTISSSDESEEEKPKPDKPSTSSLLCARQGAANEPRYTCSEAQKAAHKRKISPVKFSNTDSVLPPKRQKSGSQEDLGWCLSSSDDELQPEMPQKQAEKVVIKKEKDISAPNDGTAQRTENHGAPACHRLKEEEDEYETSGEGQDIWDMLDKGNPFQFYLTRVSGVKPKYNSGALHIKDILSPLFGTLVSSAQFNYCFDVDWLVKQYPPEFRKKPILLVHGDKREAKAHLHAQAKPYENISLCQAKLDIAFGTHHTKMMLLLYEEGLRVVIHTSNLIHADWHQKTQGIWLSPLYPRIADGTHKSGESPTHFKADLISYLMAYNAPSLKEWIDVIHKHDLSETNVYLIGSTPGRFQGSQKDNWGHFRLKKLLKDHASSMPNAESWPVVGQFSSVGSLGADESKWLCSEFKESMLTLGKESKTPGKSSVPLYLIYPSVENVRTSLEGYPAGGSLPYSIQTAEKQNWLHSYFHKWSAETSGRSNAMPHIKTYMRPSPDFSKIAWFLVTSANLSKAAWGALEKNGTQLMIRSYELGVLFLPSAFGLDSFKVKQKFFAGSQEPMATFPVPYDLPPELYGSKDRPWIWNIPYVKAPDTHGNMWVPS
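Signal: AlphaScreen proximity between streptavidin donor and anti-FITC acceptor beads on intact substrate. Reaction: Tdp1 1 nM, substrate 15 nM final, 5 min RT after 15 min compound preincubation.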
IL1B secr inh: inhibitors of inflammasome signaling (IL-1 beta secretion) | THP-1 LPS/ATP IL-1B secretion, AlphaLISA, 16 h; hits give low values | activity change, % at 57.5 µM | hit rate 4.7% among 360,000; in the data active means activity change below about -50%; inconclusive means mostly about -30% to -49%
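THP-1 cells pretreated 1 hr with compounds (up to 57.5 uM final), then stimulated with LPS (250 ng/mL final) plus ATP (1.25 mM final); secreted IL-1B measured by AlphaLISA after 16 hr, decreased signal indicating inhibition.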
HepG2 tox: kills HepG2 cells in TGF-b inhibitor counter-screen; Potency, µM (titrated, usually from 46.1 µM), most hits filed as cytotoxic; hit rate 0.76% among 410,000; HepG2 CAGA-GFP viability, ATP luminescence, 18 h
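CellTiter-Glo luminescence gave cytotoxicity after 18 hours at 37 degrees C. The cells were HepG2 CAGA-GFP in 1% FBS DMEM, stimulated with 500 pg/mL TGF-beta after compound addition. %Activity was normalised to no-cell wells (complete cell-killing) and DMSO (no toxicity), and curves were fitted and classified.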
DT40 TDP1 CPT: DT40-hTDP1 cell growth loss with CPT; chicken DT40 Tdp1-/-;hTDP1 cells + 20 nM CPT, ATP luminescence, 48 h; Potency, µM (top dose mostly 46.2 µM), most hits filed as inhibitors; hit rate 12% among 420,000; AID 686979; further: nearly all actives have a fitted effect of over 55% in size
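Cell growth measured by CellTiter-Glo luminescence after a minimum 48 h, 37 C compound exposure with 20 nM CPT in Tdp1-knockout DT40 cells stably expressing hTDP1, seeded 400/well; qHTS titration format.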
TGFb SMAD3 inh: TGF-b pathway inhibition | HepG2 CAGA-GFP TGF-b/SMAD3 reporter, GFP fluorescence, 18 h; TGF-beta stimulated, 500 pg/mL final | Potency, µM (highest dose often 46.1 µM), actives largely listed as inhibitors | hit rate 1.2% among 410,000; further: nearly all actives have a fitted effect of over 65% in size
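Read-out: total well GFP (ex488/em500-530) summed from mean per-cell fluorescence. Cells: HEPG2 CAGA-GFP, 1% FBS DMEM, 18 h at 37 degrees C with 500 pg/mL final TGF-beta. Unstimulated wells served as the full-inhibition control; stimulated DMSO wells = 0%.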
TDP1 cell noCPT: qHTS for Inhibitors of human tyrosyl-DNA phosphodiesterase 1 (TDP1): qHTS in cells in absence of CPT. DT40 Tdp1-/- hTDP1 cells, no CPT, ATP luminescence, 48 h. Potency, µM (doses to about 46.2 µM), hits mostly inhibitors. hit rate 15% among 420,000. AID 686978, 2013; further: nearly all actives have a fitted effect of over 55% in size
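Seeded 400 DT40-hTDP1 cells/well (vehicle DMSO, no 20 nM CPT); pinned compounds; ≥48 hr at 37 °C; CellTiter-Glo luminescence as viability measure.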
A number is an active result; – = inactive; ? = inconclusive; · = no result shown; ! = not active in a repeat; [ ] = dose if it differs, or a comment. Unless noted, the call rests on the fitted dose curve; in most records, active means well fitted curve in the direction sought with a large enough effect; inconclusive means small, poorly fitted or top-dose-only effect, or another doubt; inactive means no such curve, though single readings can be large; an effect the other way counts as inactive or inconclusive.

SMILES	TDP1 block	IL1B secr inh	HepG2 tox	DT40 TDP1 CPT	TGFb SMAD3 inh	TDP1 cell noCPT
N#CCC(=O)N/N=C/c1coc2ccccc2c1=O	·	–	–	–	–	–
Cn1c(C(=O)NCc2ccc(F)cc2)cc2cc(S(=O)(=O)N3CCCCC3)ccc21	–	·	–	23µM	–	12µM
CCCCCCNC(=O)CCc1c(C)nc2nc(-c3cc(OC)cc(OC)c3)nn2c1C	–	·	–	?	–	16µM
CC(=O)CCC1C2C(O)C(C(C)C)C(OC(=O)/C=C/c3ccccc3)CC12C (configuration not stated)	·	–	–	18µM	?	26µM
FC(F)(F)c1nc2nc(Cl)c(Cl)nc2[nH]1	·	–	–	?	–	21µM
Cc1ccc(S(=O)(=O)N(C)c2ccc(C(=O)N3CCN(Cc4ccc5c(c4)OCO5)CC3)cc2)cc1	–	-73	–	?	?	21µM
COc1ccc(NC(=O)CSc2nc3c(oc4ccccc43)c(=O)n2-c2ccccc2)cc1OC	–	·	–	?	–	?
COc1ccc(C(CCNCc2ccccc2)c2ccc(F)cc2)cc1 (configuration not stated)	–	–	–	?	18µM	?
CC(C)C(=O)c1cc2c(cc1NC(=O)c1ccccc1F)OCCO2	–	·	–	?	?	?
CCc1ccc2c(c1)c(=O)c(S(=O)(=O)c1ccc(Cl)cc1)cn2CC	–	·	–	?	–	?
CC1CCC(NC(=O)C2(C)Cc3ccccc3C(=O)N2Cc2ccccc2Cl)CC1 (configuration not stated)	–	·	–	?	·	23µM
Cn1cccc1C(=O)N1CCC2(CCCN(c3cccc(-c4ccccc4)c3)C2)CC1	·	·	·	?	·	13µM
CCOC(=O)C1(CC2CCCCO2)CCN(Cc2ccc(OC)cc2F)CC1 (configuration not stated)	·	–	–	?	–	21µM
COc1ccc(C)cc1NC1(c2ccccc2)C(=O)c2ccccc2C1=O	–	·	–	–	–	–
CC(C)[C@H](O)CC[C@@H](C)C1CC[C@H]2C3CC=C4C[C@@H](O)CC[C@]4(C)C3CC[C@]12C (some centres not stated)	–	·	·	?	·	?
Oc1ccc(-c2nc(-c3ccccc3)c(-c3ccc(Br)cc3)[nH]2)cc1	·	·	–	?	?	?
CC1(C(=O)NCc2cccc(C(F)(F)F)c2)CCN1Cc1cc2ccccc2o1 (configuration not stated)	·	?	–	26µM	?	18µM
CCOC(=O)Cn1c(=O)oc2cc(S(=O)(=O)N3CCN(c4cccc(Cl)c4)CC3)ccc21	–	·	–	–	–	–
CCC(C)c1ccc(NC(=S)NC(C)C2CCCO2)cc1 (configuration not stated)	–	–	–	–	–	26µM
Cc1cc(NC(=O)C(C)SCC(=O)Nc2ccc(Br)cc2Br)no1 (configuration not stated)	·	–	–	?	–	13µM
CCn1c2ccccc2c2cc(CN3CCOc4ccc(C(O)c5cccnc5)cc4C3)ccc21 (configuration not stated)	·	·	·	?	·	26µM
O=C(CN1C(=O)c2ccccc2S1(=O)=O)c1ccc(Cl)cc1Cl	·	–	–	–	–	–
Cc1cnc(-n2ncc(C(=O)NCCc3ccccn3)c2C)nc1-c1ccc(F)cc1	·	·	·	–[9.04 µM]	·	?
Fc1ccc(CN2CCN(c3ncnc4scc(-c5ccccc5)c34)CC2)cc1	·	?	–	?	?	?
CC1=C(C(=O)OCC2CCCCC2)C(c2ccc(Cl)cc2Cl)CC(=O)N1 (configuration not stated)	–	·	–	?	–	21µM
SMILES	TDP1 block	IL1B secr inh	HepG2 tox	DT40 TDP1 CPT	TGFb SMAD3 inh	TDP1 cell noCPT
CCCCn1c(SCC(=O)Nc2ccc(F)cc2)nc2c(sc3ccccc32)c1=O	–	·	–	–	–	–
CN1C(=O)c2[nH]nc(-c3ccc(F)cc3)c2C1c1cccc(O)c1 (configuration not stated)	–	·	–	?	–	?
CCn1c(=O)c2c(n3cnnc13)-c1ccccc1CC21CCCCC1	–	–	–	13µM	–	?
Cc1ccc(-c2cc(C(=O)Nc3nccs3)c3ccccc3n2)c(C)c1	–	–	–	13µM	–	13µM
O=C(CC1C(=O)NCCN1Cc1ccccc1C(F)(F)F)NCCN1CCCCC1=O (configuration not stated)	–	–	–	–	–	–
Cc1ccccc1CN(C)C(=O)COC(=O)c1ccc2[nH]c(C)c(C)c2c1	–	-60.8	–	16.4µM	–	?
NC(=O)Cn1nc(-c2ccccc2)nc1-c1ccccc1	·	–	–	–	–	–
O=C(Oc1ccc(C(=S)N2CCOCC2)cc1)c1cccc(Cl)c1	–	–	–	–	–	–
Cc1cc(C(=O)N/N=C/c2ccc(C)o2)c2ccccc2n1	–	–	–	1.46µM	?	1.3µM
N=c1c2c(n(Cc3ccccc3)c3c1CCC3)CCC2	–	–	–	1.6µM	–	0.58µM
Cc1ccc(C)c(Nc2nn3c(=O)c4ccc(C(=O)NCCC5=CCCCC5)cc4nc3s2)c1	–	·	–	6.5µM	?	7.3µM
Cc1ccc(CNS(=O)(=O)c2ccc3c(c2)NC(=O)CS3)cc1	–	–	–	?	–	14.6µM
Cc1ccnc(NC(c2ccsc2)c2ccc3ccc(C)nc3c2O)c1 (configuration not stated)	–	-84	–	–	?	?
O[C@H]1C[C@H](c2ccccc2)N(Cc2cccs2)C[C@@H]1n1cc(C2CC2)nn1	·	–	–	?	?	20.6µM
CC1CCc2nc(NC(=O)C3CC3)sc2C1 (configuration not stated)	–	–	–	–	–	–
CCCC(C(=O)NC(C)(C)C)N(CCN1CCOCC1)C(=O)CNS(=O)(=O)c1ccccc1 (configuration not stated)	–	–	–	–	–	–
Cc1c[nH]c2cccc(OCC(O)CNC(C)(C)C)c12 (configuration not stated)	–	–	–	–	–	–
Nc1ccccc1SCC(=O)Nc1cccc2ccccc12	·	–	–	–	–	–
Cc1ccc(-c2cnc(C(O)c3ccc(C)cc3)[nH]2)cc1 (configuration not stated)	·	–	–	–	–	–

Screens deposited in PubChem by National Center for Advancing Translational Sciences (NCATS).
